From PubChem
IL1B secr inh = inflammasome signaling inhibition, IL-1 beta readout; THP-1 LPS/ATP IL-1B secretion, AlphaLISA, 16 h; hits give low values; activity change, % at 57.5 µM; actives 4.7% (n = 360,000); AID 743279; in the data active = activity change below about -50%; inconclusive = mostly about -30% to -49%; note: % is set by controls: 0 for no effect and ±100 for the full control effect
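THP-1 cells pretreated 1 hr with compounds (up to 57.5 uM final), then stimulated with LPS (250 ng/mL final) plus ATP (1.25 mM final); secreted IL-1B measured by AlphaLISA after 16 hr, decreased signal indicating inhibition.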
MCF10A rereplic = inducers of DNA re-replication in MCF 10A breast cells; Potency, µM (series often up to 46.1 µM), for the others: at the highest dose activity, positive = re-replication, most hits filed as activators; MCF 10A DNA re-replication, Hoechst nuclear intensity, 48 h; AID 624296; actives 2.9% (n = 350,000); note: potency is the fitted concentration of half-maximal effect; % of control where 0% means no effect; nearly all actives have a fitted effect of over 50% in size
PINK1 expr mod = modulators of PINK1 expression; AID 624263; Potency, µM (highest dose often 76.6 µM), for the others: at the top dose activation (PINK1 increase), most hits filed as activators; actives 0.2% (n = 410,000); PINK1 immunofluorescence, high-content cytometry, 24 h; active = well fitted activation curve with a large enough effect; inconclusive = small, poorly fitted or top-dose-only effect; cell line not stated here; note: potency is the fitted concentration of half-maximal effect; % of control where 0% means no effect; nearly all actives have a fitted effect of over 65% in size
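Measures PINK1 amount and localization on or inside mitochondria by immunofluorescence. Stable cells get compounds at 5 concentrations for 24 hours before fixation and staining; CCCP controls included.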
S2 tox = viability counter-screen for ATXN expression inhibitors | AID 651635 | Potency, µM (highest dose often 56.7 µM), actives largely listed as cytotoxic | actives 0.49% (n = 400,000) | S2 cells (HEK-293 line with an ATXN2-luciferase reporter) viability, CellTiter-Fluor protease fluorescence, 24 h; note: potency is the fitted concentration of half-maximal effect; nearly all actives have a fitted effect of over 40% in size
ATXN2 expr inh = inhibitors of ATXN2 expression; actives 0.72% (n = 360,000); AID 1745845; Potency, µM (highest dose often 57 µM), without a hit: top-dose activity change, negative = inhibition, usual class: inhibitors; HEK-293 ATXN2-luciferase reporter, luminescence, 24 h; note: potency is the fitted concentration of half-maximal effect; % is set by controls: 0 for no effect and ±100 for the full control effect; nearly all actives have a fitted effect of over 55% in size
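qHTS (up to 57 uM final) was run with 24 h compound exposure of reporter cells at 37 °C. Each well was multiplexed: SteadyGlo luminescence measured ATXN2-luciferase expression after a fluorogenic Gly-Phe-AFC viability readout (25 uM final).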
SW480 rerep = DNA re-replication induction in SW480 cells; SW480 DNA re-replication, Hoechst DNA content imaging, 48 h; Potency, µM (doses to about 46.1 µM), for inactives: at the highest dose re-replication activation, hits mostly activators; actives 1.8% (n = 340,000); note: potency is the fitted concentration of half-maximal effect; % of control where 0% means no effect; nearly all actives have a fitted effect of over 55% in size
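Compounds, transferred as 23 nL by pin tool, were incubated with cells for 48 hr; DNA content per nucleus was then quantified by Hoechst staining and fluorescence plate imaging.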
* marks the source's active call; other numbers are inactive results; i = inactive; ? = inconclusive; . = no result shown; [ ] = dose if it differs, or a comment. An excerpt weighted towards active compounds, which were near 7.1% of everything screened. Unless noted, calls come from the whole dose curve; as a rule, active = well fitted curve in the direction sought with a large enough effect; inconclusive = small, poorly fitted or top-dose-only effect, or another doubt; inactive = no such curve, though single readings can be large; an effect the other way counts as inactive or inconclusive.

SMILES | IL1B secr inh | MCF10A rereplic | PINK1 expr mod | S2 tox | ATXN2 expr inh | SW480 rerep
NC(=O)COC(=O)c1ccccc1Nc1ccc(SC(F)F)cc1 | -3.2 | 23.1µM* | 0.9% | i | -9.8% | -4.3%
Cc1cc(C)cc(C(=O)N2CC(=O)Nc3ccccc32)c1 | 21.1 | ? | ? | ? | 4.4% | 0.731µM*
CCOC(=O)Cc1csc(N/N=C/c2cccc([N+](=O)[O-])c2)n1 | 3.3 | 0.1% | 0.4% | i | -4.5% | 3.9%
CC1CCc2nc(NC(=O)Cc3cccs3)sc2C1 (centres undefined) | ? | ? | -1.1% | i | 62.5% | -1.6%
Cc1ccccc1-c1nc2c3ccccc3nc(=S)n2[nH]1 | 10.8 | 7.31µM* | 2.5% | i | 0.0% | 14.8%
CCC(=O)N(C1=C(NC)C(=O)c2ccccc2C1=O)C(C)C | 132.9 | 5.8µM* | -1.4% | ? | . | ?
COc1ccc(-c2csc(N3CCN(c4cc(C)nc5ccccc45)CC3)n2)cc1OC | -100.7* | 23.5% | 6.6% | 10µM* | ? | ?
O=C(CSCC(=O)NN=Cc1ccccc1O)NN=Cc1ccccc1O | 37.5 | 14.6µM* | -2.0% | ? | ? | ?
NC(=O)N/N=C/c1sc(N2CCCCC2)nc1-c1cccs1 | 13.9 | 23.1µM* | 0.3% | ? | . | 20.6µM*
CC(=O)N=c1c(C#N)cc2c(=O)n3ccccc3nc2n1Cc1ccccc1 | 27.4 | 8.2µM* | 26.8% | . | 7.1% | 5.8µM*
OC(CNCc1ccccc1F)(c1ccc(F)cc1)c1ccc(F)cc1 | -80.2* | -5.5% | ? | i | -11.1%[11.3 µM] | -0.3%
N#C/C(C(=O)NCCc1ccccc1)=C1/N=C(NC(=O)c2cccs2)c2ccccc21 | 9.2 | 8.2µM* | 16.3% | i | -12.3% | -40.6%
CCn1nc(C)cc1C(=O)Sc1cccc(Cl)c1 | -6.5 | 23.1µM* | 12.2% | i | -1.5% | 0.1%
O=C(O)c1cccc(NC(=O)c2ccc(COc3ccc(Cl)cc3)cc2)c1 | -2.0 | 0.7% | 0.7% | i | 39.8% | -2.2%
COc1ccc(/C=C/C(=O)c2ccccc2)cc1COc1ccccc1F | -64.9* | ? | 16.0%[38.3 µM] | i | -32.9% | 14.6µM*
CCc1nnc(SC(CC)C(=O)Nc2cccc(OC)c2)c2cc3oc(C)cc3n12 (centres undefined) | . | . | 0.7% | . | . | .
C(=N\Nc1nc2ccccc2[nH]1)/c1ccncc1 | -22.1 | ? | -1.7% | i | 38.2% | -7.2%
CCCOc1ccc(/C=C/C(=O)O)cc1OC | 34.9 | -1.1% | 0.5% | i | -7.7% | -1.2%
CCOc1ccc2nc(N3CCCC(C(=O)NCCCN4CCCCC4)C3)sc2c1 (centres undefined) | 0.0 | -1.3% | 3.6% | ? | -19.6% | 20.5%
CCOC(=O)/C(=N/Nc1ccccc1)N1CCCc2ccccc21 | -9.2 | -32.9% | 9.5% | i | -5.2% | 0.8%
S=C(NCC1CCCO1)c1ccc(Br)cc1 (centres undefined) | -84.5* | ? | 0.3% | i | -1.2% | -11.6%
COc1ccc(C(CC(=O)Nc2cccc(C)c2C)N2Cc3ccccc3C2=O)cc1 (centres undefined) | . | . | -0.6% | . | . | .
C/C(=N\NC(=O)c1cccc(Br)c1)c1ccccn1 | -15.3 | 2.91µM* | 3.9% | ? | ? | ?
CC(=O)Nc1ccc(-c2csc(NNC(=O)c3ccccc3)n2)cc1 | ? | ? | -0.9% | ? | . | 6.6%
Cc1cc(C)n(C(=O)/C(C#N)=N/Nc2cc(Cl)cc(Cl)c2)n1 | -27.7 | ? | 25.1µM* | ? | . | -2.8%
SMILES | IL1B secr inh | MCF10A rereplic | PINK1 expr mod | S2 tox | ATXN2 expr inh | SW480 rerep
CC(OC(=O)c1ccccc1Nc1ccc(SC(F)F)cc1)C(N)=O (centres undefined) | -74.6* | ? | -0.4% | ? | -33.7% | 2.9%
Cc1ccc(S(=O)(=O)n2nc(-c3ccccc3)nc2NCc2ccccc2Cl)cc1 | . | . | 4.3% | i | -8.6% | .
C#CCOc1nc(C)cc(C)c1S(=O)(=O)c1ccccc1C | -55.9* | 6.1% | 0.2% | i | -3.3% | 3.7%
Cc1ccc(NC(=O)C2CCCN(S(=O)(=O)c3cccs3)C2)c(C)c1 (centres undefined) | . | . | -1.1% | . | . | .
CC(=O)Nc1nonc1-c1nnc(SCC(=O)Nc2cccc(F)c2)n1-c1ccccc1 | . | . | 2.0% | i | 5.0% | .
CC(C)(C)NC(=S)N/N=C/c1c(Cl)cccc1Cl | 65.5 | 1.9% | 8.4% | i | . | -0.7%
COc1cc(C2CC(=O)Oc3c(C(CCN4CCCC(C)C4)c4ccc(N(C)C)cc4)c(OC)cc(OC)c32)cc(OC)c1OC (centres undefined) | ? | -6.8% | 3.3% | i | -11.8% | -11.5%[9.22 µM]
O=C(N/N=C/c1sc(N2CCOCC2)nc1-c1ccccc1)c1ccccc1F | 29.2 | ? | -0.4% | i | -8.1% | 0.1%
COc1cc(CN2CCC(CO)(Cc3cccc(C(F)(F)F)c3)CC2)ccc1F | -52.3* | ? | 1.2% | i | . | ?
Cc1noc(/C=C/c2ccco2)c1S(=O)(=O)N1CCC(C(=O)N2CCc3ccccc3C2)CC1 | ? | 18.4µM* | -4.2% | i | -22.7% | ?
COc1ccc(-n2c(CCNC(=O)c3ccc(-c4cccc(F)c4)cc3)nnc2SC)cc1 | . | . | -0.4% | i | . | .
CCc1ccc(NC(=O)CN2C(=O)C(c3ccc(F)cc3)=NC2(C)C)cc1 | . | . | 0.0% | . | . | .
COc1ccc(CCN(C)C(=O)c2cc(=O)c3ccccc3o2)cc1OC | -53.8* | -3.9% | 1.4% | . | 4.0% | 0.7%
Cc1ccsc1/C=C/c1ccc2cccc(O)c2n1 | -26.0 | ? | 7.4%[38.3 µM] | ? | -33.0% | ?
COc1ccc(OCC(=O)Nc2ccc3c(c2)nc(CCN2CCN(c4ccccn4)CC2)n3C)cc1 | 56.3 | . | 4.8% | ? | . | .
Cc1ccc(-c2csc3nc[nH]c(=S)c23)cc1 | -14.8 | ? | 2.7% | ? | -18.5% | ?
